Only some compounds are listed: those with a hit (about 3.9% of all), similar ones and a draw of the others.
HSF1 inhib – HSF1 inhibition. NIH3T3-HGL HSE-luciferase, MG132-induced, luminescence 8 h; active compounds read low. activity change, negative = inhibition, % at 7.5 µM (by protocol). hit rate 0.77% among 300,000. AID 2098;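 active = more than half of replicate wells show activity change below -50%, luminescence cut by over half; inconclusive = some wells, but at most half, below -50%; inactive = no replicate well below -50%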;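 note: luciferase reports HSF-1 transcriptional activity via heat shock element; 0% = median of DMSO wells and -100% = zero luminescence signal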
esBAF inh – blocks esBAF chromatin remodeling in mouse ES cells | hit rate 2% among 350,000 | reporter increase, % at 12.5 µM | Bmi1-luciferase knock-in reporter, 24 h; 100% = twice the neutral-well signal | AID 602393; in the data active = activation above about 40%; inconclusive = no clear call, values can overlap the other calls;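 note: 0% = median of the plate's neutral control wells and 100% = double that signal; a rise in the Bmi1 reporter signal indicates esBAF inhibition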
HSF1 activator – increases HSF-1 driven luciferase reporter signal | NIH3T3-HGL HSF-1 luciferase reporter, MG132, 8 h; 100% = twice DMSO control signal | activation, % at 9 µM | hit rate 1.7% among 300,000 | AID 504408;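 active = mean replicate activation of at least 50% with a set share of replicates each reaching 50%; inconclusive = only one of those two conditions met; inactive = mean below 50% and too few replicates reaching it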;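 note: 0% = median of the neutral control wells and 100% = twice that signal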
MITF TRPM1 HTS – MITF TRPM1 promoter activation in melanoma cells; activation, % at 12.5 µM; hit rate 0.75% among 300,000; SK-MEL-5 TRPM1-promoter luciferase, 24 h; % of positive control, neutral wells = 0;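 active = mean activation of at least 80% with every replicate also reaching 80%; inconclusive = mean reaches 80% but some replicate falls short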;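 note: 0% = neutral control wells and 100% = parthenolide positive control wells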
Wnt act – Wnt/beta-catenin pathway activation. Wnt/beta-catenin reporter cell assay, activator, plate reader. activation, % at 9.35 µM. hit rate 1.2% among 300,000. AID 743398; in the data active = activation above about 30%, passing the limit was not always enough; inconclusive = no clear call, values can overlap the other calls;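 note: 0% = neutral control wells and 100% = positive control wells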
Numbers without * were called inactive; ? = inconclusive; nt = not tested or not shown.

SMILES | HSF1 inhib | esBAF inh | HSF1 activator | MITF TRPM1 HTS | Wnt act
COc1ccc2c(c1)oc(=O)c1cc(OC)ccc12 | 22 | 79* | 20 | 92* | 6
COC(=O)C[C@@H]1C[C@@H]2c3cc(N)ccc3O[C@@H]2[C@H](CO)O1 | nt | -6 | nt | nt | nt
OC(COc1ccc2ccccc2c1Br)Cn1cnc(-c2ccccc2)c1 (stereo unspecified) | -82* | nt | -85 | -5 | -5
CCOC(=O)c1ccc(NC=C2C(=O)OC3(CCCCC3)OC2=O)cc1 | -44 | nt | -52 | 10 | nt
C[C@H](CO)N1C[C@H](C)[C@@H](CN(C)Cc2ccc(-c3ccccc3)cc2)Oc2ccc(NS(=O)(=O)c3cn(C)cn3)cc2C1=O | nt | -2 | nt | nt | nt
Cc1ccc(S(=O)(=O)N2Cc3ccccc3CC2C(=O)NC(C)(C)C)cc1 (stereo unspecified) | 4 | 0 | 11 | 7 | -1
COc1ccc(C#Cc2ccc3c(c2)O[C@H](CN(C)C(C)=O)[C@@H](C)CN([C@H](C)CO)S3(=O)=O)cc1 | nt | 0 | nt | nt | nt
CCCCCCOC(=O)c1ccccc1NC(=O)/C=C/C(=O)O | 10 | 36 | 19 | nt | 34*
O=C(CCS(=O)(=O)c1ccccc1)NC1CCCCC1 | 4 | nt | 9 | 105* | 22
CS/C(Nc1cc(Cl)ccc1Cl)=C(/C#N)C(=O)c1ccco1 | 27 | 0 | 54* | nt | 37*
CCC(C)c1ccc(NC(=O)Nc2cccnc2)cc1 (stereo unspecified) | 12 | 61* | 20 | 111* | 20
CCC(CC)c1nnc(NC(=O)c2ccc3ccccc3n2)s1 | 14 | 53* | 53* | 11 | nt
O=C(O)c1cc(-c2cc(C(=O)O)c3ccccc3n2)nc2ccccc12 | -3 | nt | 4 | nt | nt
COc1ccc(/C=N\NC(=O)C2CCCC2)cc1Br | 2 | 38 | 2 | 63 | 6
COCC(=O)Nc1ccc2c(c1)OC[C@@H](C)N(C(=O)C1CCCC1)C[C@@H](C)[C@H](OC)CN(C)C2=O | nt | -1 | nt | nt | nt
C[C@H](CO)N1C[C@H](C)[C@H](CN(C)C(=O)c2ccc(F)cc2)Oc2ncc(/C=C/c3ccccc3)cc2C1=O | nt | 3 | nt | nt | nt
Cc1cn2c(N)c(/C=C3\C=Nc4ccccc43)c(=O)nc2s1 | 15 | nt | 24 | nt | 39*
Cc1nnc(SCC(=O)N/N=C/c2cn(-c3ccccc3)nc2-c2ccccc2)n1-c1ccccc1 | 4 | 63* | 10 | 28 | nt
O=C1NCC2=C1C(c1ccc(Br)cc1)Nc1ccccc1N2 (stereo unspecified) | 28 | 58* | 51* | nt | nt
CC(O)CN=c1cc(-c2ccccc2)oc2ccc(Cl)cc12 (stereo unspecified) | 27 | -9 | 31 | ? | nt
COc1cccc(-c2nn3c(-c4ccco4)nnc3s2)c1 | 16 | 33 | 10 | nt | nt
Clc1ccc2nc(CSCc3ccccc3)cn2c1 | 32 | nt | 37 | 51 | 67*
CC(C)(C)c1ccc(/C=C2\SC(=O)N(CCNC(=O)c3cccc(S(=O)(=O)N4CCOCC4)c3)C2=O)cc1 | -63* | nt | -70 | -16 | nt
Cc1ccccc1NC(=O)c1ccc(OCC(=O)Nc2ccccc2F)cc1 | 4 | nt | 25 | 0 | 0
CCCNC(=O)[C@H]1[C@H](CO)[C@H]2Cn3c(cccc3=O)[C@H]2N1C(=O)CC1CC1 | nt | -1 | nt | nt | nt
SMILES | HSF1 inhib | esBAF inh | HSF1 activator | MITF TRPM1 HTS | Wnt act
CCCn1cc(SCC(=O)Nc2cc(C)on2)c2ccccc21 | -3 | -5 | -6 | -7 | -1
COCC(=O)N(C)C[C@H]1Oc2cc(C3=CCCC3)ccc2S(=O)(=O)N([C@@H](C)CO)C[C@@H]1C | nt | 3 | nt | nt | nt
CO[C@@H]1CN(C)C(=O)c2cc(NC(=O)NC(C)C)ccc2OC[C@H](C)N(CC2CC2)C[C@@H]1C | nt | -3 | nt | nt | nt
COc1ccccc1C(=O)NC(=S)N1CCCc2ccccc21 | -61* | -3 | -68 | -5 | 8
CCCc1cc(C(=O)Nc2nnc(C)s2)cs1 | 8 | 50* | 40 | 85* | 29
C[C@H](CO)N1C[C@H](C)[C@@H](CN(C)C(=O)Nc2ccc(F)cc2)Oc2ccc(NC(=O)Nc3ccc(F)cc3)cc2CC1=O | nt | 0 | nt | nt | nt
O=C(COc1ccc(Cl)cc1Cl)N/N=C/c1cccnc1 | 1 | 8 | 10 | 14 | -2
CCOC(=O)c1c(C)oc2c1c1c(c3ccccc32)OCN(Cc2cccnc2)C1 | nt | 74* | nt | 27 | nt
O=C(c1ccc(-c2ccccc2Cl)o1)N1CCCCCCC1 | nt | 54* | nt | ? | 40*

Screening data (PubChem BioAssay)
